Data published in PubChem BioAssay AID1159580 (chemical genetic matrix, 2015).
Hit rate of the full screen: of about 5,500 compounds, about 2,000 (36%) were called active. Not shown: some 18% with an inconclusive outcome. No stated cut-off is given here; in the data, active means normalized growth mostly below about 0.91 (no sharp cut-off); inconclusive means no clear call, values can overlap the other calls; inactive means mostly above about 0.92. This is one part of the list.

Test: chemical genetic growth profiling, strain panel (AID 1159580);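 further: tested at 20 µM; growth read once vehicle control cultures reached saturation at 30 °C; 1 = growth at the plate median or of vehicle wells; lower values mean less growth of the strain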
Details: S. cerevisiae deletion strains, growth OD
[1] = locus YAL013W, strain DEP1, active compounds read low
[2] = locus YAL040C, strain CLN3, active compounds read low
[3] = locus YCL061C, strain MRC1 (second series), active compounds read low
[4] = locus YDR363W, strain ESC2, active compounds read low
[5] = locus YER002W, strain NOP16, active compounds read low
[6] = locus YNL153C, strain GIM3, active compounds read low
[7] = locus YNL175C, strain NOP13, active compounds read low
[8] = locus YNL197C, strain WHI3, active compounds read low
[9] = locus YNL224C, strain SQS1, active compounds read low
[10] = locus YOR083W, strain WHI5 (second series), active compounds read low
[11] = locus YPL241C, strain CIN2, active compounds read low
[12] = locus YAR019C, strain CDC15, active compounds read low
[13] = locus YBL105C, strain PKC1, active compounds read low
[14] = locus YBR135W, strain CKS1, active compounds read low
[15] = locus YBR136W, strain MEC1, active compounds read low
[16] = locus YBR160W, strain CDC28, active compounds read low
[17] = locus YDL017W, strain CDC7, active compounds read low
[18] = locus YDL028C, strain MPS1, active compounds read low
[19] = locus YDL101C, strain DUN1, active compounds read low
[20] = locus YDL108W, strain KIN28, active compounds read low
[21] = locus YDL132W, strain cdc53, active compounds read low
[22] = locus YDL214C, strain PRR2, active compounds read low
[23] = locus YDR052C, strain DBF4, active compounds read low
[24] = locus YDR054C, strain cdc34, active compounds read low
[25] = locus YDR226W, strain ADK1, active compounds read low
[26] = locus YDR477W, strain SNF1, active compounds read low
[27] = locus YER123W, strain YCK3, active compounds read low
[28] = locus YER133W, strain GLC7, active compounds read low
[29] = locus YFL009W, strain cdc4, active compounds read low
[30] = locus YFL029C, strain CAK1, active compounds read low
[31] = locus YFR003C, strain YPI1, active compounds read low
[32] = locus YFR019W, strain FAB1, active compounds read low
[33] = locus YFR028C, strain CDC14, active compounds read low
[34] = locus YGR040W, strain KSS1, active compounds read low
[35] = locus YGR052W, strain FMP48, active compounds read low
[36] = locus YGR092W, strain DBF2, active compounds read low
[37] = locus YHR030C, strain SLT2, active compounds read low
[38] = locus YHR079C, strain IRE1, active compounds read low
[39] = locus YHR082C, strain KSP1, active compounds read low
[40] = locus YHR205W, strain SCH9, active compounds read low
[41] = locus YIL147C, strain SLN1, active compounds read low
[42] = locus YJL095W, strain BCK1, active compounds read low
[43] = locus YJL128C, strain PBS2, active compounds read low
[44] = locus YJL157C, strain FAR1, active compounds read low
[45] = locus YJR016C, strain ILV3, active compounds read low
[46] = locus YJR066W, strain TOR1 (second series), active compounds read low
[47] = locus YJR066W, strain TOR1, active compounds read low
[48] = locus YKL048C, strain ELM1, active compounds read low
[49] = locus YKL067W, strain YNK1, active compounds read low
[50] = locus YKL101W, strain HSL1, active compounds read low
[51] = locus YKL193C, strain SDS22, active compounds read low
[52] = locus YKL203C, strain TOR2, active compounds read low
[53] = locus YLR113W, strain HOG1, active compounds read low
[54] = locus YLR133W, strain CKI1, active compounds read low
[55] = locus YLR403W, strain SFP1, active compounds read low
[56] = locus YML070W, strain DAK1, active compounds read low
[57] = locus YMR001C, strain CDC5, active compounds read low
[58] = locus YMR205C, strain PFK2 (second series), active compounds read low
[59] = locus YMR277W, strain FCP1, active compounds read low
[60] = locus YNL006W, strain LST8, active compounds read low
[61] = locus YNL020C, strain ARK1, active compounds read low
[62] = locus YNL161W, strain CBK1, active compounds read low
[63] = locus YNL183C, strain NPR1, active compounds read low
[64] = locus YNL207W, strain RIO2, active compounds read low
[65] = locus YNL222W, strain SSU72, active compounds read low
[66] = locus YNL307C, strain MCK1 (second series), active compounds read low
[67] = locus YOL078W, strain AVO1, active compounds read low
[68] = locus YOL136C, strain PFK27, active compounds read low
[69] = locus YOR061W, strain CKA2, active compounds read low
[70] = locus YOR119C, strain RIO1, active compounds read low
[71] = locus YOR231W, strain MKK1, active compounds read low
[72] = locus YOR329C, strain SCD5, active compounds read low
[73] = locus YPL031C, strain PHO85, active compounds read low
[74] = locus YPL153C, strain RAD53, active compounds read low
[75] = locus YPL204W, strain HRR25, active compounds read low
[76] = locus YPL209C, strain IPL1, active compounds read low
[77] = locus YPL256C, strain CLN2, active compounds read low
[78] = locus YPR025C, strain CCL1, active compounds read low
[79] = locus YPR106W, strain ISR1, active compounds read low
[80] = locus YPR111W, strain DBF20, active compounds read low
[81] = strain NNK1, active compounds read low
[82] = strain TSCII, active compounds read low

Measured: normalized growth

CN=C(N)NCCC[C@H](N)C(=O)O
inactive: [1] 1.02 | [2] 0.993 | [3] 1.03 | [4] 1.04 | [5] 0.992 | locus YMR263W, strain SAP30, active compounds read low 0.99 | [6] 1.02 | [7] 1.01 | [8] 1.01 | [9] 1.01 | [10] 1.01 | [11] 1

COc1cccc2c1[C@@H]1CN(CCCCn3c(=O)[nH]c4c(sc5ncc(-c6ccccc6)nc54)c3=O)C[C@@H]1CO2
active: locus YPL055C, strain LGE1, active compounds read low 0.781
inactive: [1] 0.921 | [2] 0.969 | [3] 0.962 | locus YDR150W, strain NUM1, active compounds read low 1.01 | [4] 0.963 | [5] 1.01 | locus YNL128W, strain TEP1, active compounds read low 1.02 | [6] 0.929 | [7] 1.03 | [8] 1 | [9] 1 | [10] 0.93 | [11] 0.984

Cc1nc(C(F)(F)F)ccc1-c1nnc(SC(=O)c2ccc(Cl)cc2)o1
inactive: [26] 0.82 | [28] 0.792 | [32] 0.81 | [34] 0.831 | [35] 0.638 | [36] 0.568 | [42] 0.532 | [44] 0.764 | [47] 0.631 | [52] 0.862 | [55] 0.818 | [70] 0.909 | [73] 0.81 | [74] 0.837 | [75] 0.782
active: [12] 0.875 | [13] 0.883 | [14] 0.884 | [15] 0.888 | [16] 0.878 | [17] 0.882 | [18] 0.884 | [19] 0.866 | [20] 0.882 | [21] 0.877 | [22] 0.648 | [23] 0.886 | [24] 0.857 | [25] 0.867 | [27] 0.49 | [29] 0.868 | [30] 0.872 | [31] 0.879 | [33] 0.881 | [37] 0.358 | [38] 0.442 | [39] 0.617 | [40] 0.348 | [41] 0.885 | [43] 0.747 | [45] 0.87 | [46] 0.393 | [48] 0.785 | [49] 0.641 | [50] 0.639 | [51] 0.874 | [53] 0.229 | [54] 0.684 | [56] 0.604 | [57] 0.875 | [58] 0.682 | [59] 0.876 | [60] 0.888 | [61] 0.655 | [62] 0.865 | [63] 0.566 | [64] 0.874 | [65] 0.877 | [66] 0.589 | [67] 0.874 | [68] 0.604 | [69] 0.644 | [71] 0.454 | [72] 0.877 | [76] 0.877 | [77] 0.334 | [78] 0.877 | [79] 0.833 | [80] 0.803 | [81] 0.786 | [82] 0.865

Cc1nc(C(F)(F)F)ccc1C(=O)Sc1nnc(-c2ccc(C(F)(F)F)nc2C)o1
inactive: [12] 0.946 | [13] 0.95 | [14] 0.954 | [15] 0.955 | [16] 0.952 | [17] 0.951 | [18] 0.955 | [19] 0.961 | [20] 0.952 | [21] 0.956 | [22] 0.901 | [23] 0.949 | [24] 0.939 | [25] 0.946 | [26] 0.943 | [27] 0.858 | [28] 0.936 | [29] 0.946 | [30] 0.947 | [31] 0.952 | [32] 0.976 | [33] 0.959 | [34] 0.956 | [35] 0.929 | [36] 0.864 | [38] 0.737 | [39] 0.962 | [40] 0.732 | [41] 0.952 | [42] 0.861 | [43] 0.902 | [44] 0.945 | [45] 0.952 | [46] 0.716 | [47] 0.935 | [48] 0.937 | [49] 0.893 | [50] 0.886 | [51] 0.949 | [52] 0.989 | [54] 0.924 | [55] 0.945 | [56] 0.89 | [57] 0.953 | [58] 0.918 | [59] 0.951 | [60] 0.959 | [61] 0.889 | [62] 0.936 | [63] 0.905 | [64] 0.942 | [65] 0.954 | [66] 0.868 | [67] 0.949 | [68] 0.876 | [69] 0.887 | [70] 1.02 | [71] 0.802 | [72] 0.953 | [73] 0.94 | [74] 0.963 | [75] 0.934 | [76] 0.95 | [78] 0.949 | [79] 0.951 | [80] 0.919 | [81] 0.928 | [82] 0.943
active: [37] 0.617 | [53] 0.515 | [77] 0.605
